Reference: PubChem BioAssay (Tox21)
Values without a mark were called inactive. Results filed as inconclusive are left out. Where a call stands in place of a potency, no number is given. The source made the active and inactive calls. Unless noted, calls come from the whole dose curve; as a rule, active = well fitted curve in the direction sought with a large enough effect in the repeat runs; inconclusive = weak or mixed curves; inactive = no such curve, though single readings can be large; an effect the other way counts as inactive or inconclusive.

Assays:
[1] = qHTS assay for small molecule agonists of the p53 signaling pathway (AID 651631; calls by dose curve; note: nearly all actives have a fitted effect of over 15% in size; note: potency is the fitted concentration of half-maximal effect)
Procedure, shortened: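 Readout was fluorescence from the LiveBLAzer FRET substrate, applied for 2 h at room temperature after 16 h compound exposure at 37 °C. Cells were the p53RE-bla HCT-116 line, with beta-lactamase driven by p53 response elements.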

[2] = qHTS assay for small molecules that induce genotoxicity in human embryonic kidney cells expressing luciferase-tagged ATAD5 (AID 651632); note: nearly all actives have a fitted effect of over 15% in size
Procedure, shortened: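 Luminescent reporter readout, HEK293T ATAD5-luc line: 16 hr drug exposure (37C, 5% CO2) followed by Amplite, 30 min RT.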

[3] = qHTS assay for small molecule agonists of the p53 signaling pathway - cell viability (AID 651633; calls by dose curve; note: nearly all actives have a fitted effect of over 30% in size)
Procedure, shortened: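 p53RE-bla cells, seeded at 4,000 per well and rested 5 h at 37 C/5% CO2, received compounds in DMSO for 16 h at 37 C. CellTiter-Glo was then added, and luminescence was read after 30 min at room temperature to gauge cytotoxicity.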

[4] = qHTS assay for small molecules that induce genotoxicity in human embryonic kidney cells expressing luciferase-tagged ATAD5 - cell viability (AID 651634; calls by dose curve; note: nearly all actives have a fitted effect of over 25% in size)
Procedure, shortened: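 Viability read: CellTiter-Fluor fluorescence, 30 min at 37C. Cells: HEK293T, luciferase-tagged ATAD5. Exposure: 15.5 hr, 37C, 5% CO2, compound or DMSO vehicle.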

[5] = qHTS assay for small molecule disruptors of the mitochondrial membrane potential - cell viability (AID 720634; calls by dose curve;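 note: human HepG2 liver cancer cells; nearly all actives have a fitted effect of over 20% in size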)
Procedure, shortened: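 HepG2, 1 hr compound, 37 C. ATP luminescence via CellTiter-Glo, 30 min RT, same well as m-MPI.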

[6] = qHTS assay to test for compound auto fluorescence at 535 nm (green) in HepG2 cells (AID 720675)
[7] = qHTS assay to test for compound auto fluorescence at 460 nm (blue) in HEK293 cells (AID 720678)
Procedure, shortened: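 Intrinsic compound fluorescence is recorded in live HEK293 cultures after overnight incubation at 37C, 5% CO2, using excitation 405 nm and emission 460 nm. Values are referenced to triamterene.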

[8] = qHTS assay to test for compound auto fluorescence at 590 nm (red) in HEK293 cells (AID 720679)
Procedure, shortened: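 Red autofluorescence, HEK293 cells: 2,000 cells/well; attach 4-5 hr 37C; add 23 nL cpd or DMSO; incubate o/n 37C 5% CO2; read Ex540/Em590; Rose Bengal sodium reference.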

[9] = qHTS assay to test for compound auto fluorescence at 535 nm (green) in HEK293 cells (AID 720680)
[10] = qHTS assay to test for compound auto fluorescence at 460 nm (blue) in HEK293 cell free culture (AID 720681)
Procedure, shortened: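 Test compounds were pinned into cell-free culture medium (DMEM with 10% FBS) and fluorescence was read directly at Ex/Em 405/460 nm. Signals were expressed as fluorescence equivalents of triamterene, with DMSO vehicle as control.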

[11] = qHTS assay to test for compound auto fluorescence at 535 nm (green) in HEK293 cell free culture (AID 720682)
Procedure, shortened: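 Compounds were pin-transferred into cell-free DMEM with 10% FBS, and green fluorescence was read at excitation 485 nm and emission 535 nm. Intensities were expressed as fluorescein-equivalent values.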

[12] = qHTS assay to test for compound auto fluorescence at 590 nm (red) in HepG2 cell free culture (AID 720684)
Procedure, shortened: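 Measured in medium alone (MEM containing 10% FBS) following pintool addition of compound; emission at 590 nm with 540 nm excitation, referenced to Rose Bengal sodium.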

[13] = qHTS assay to test for compound auto fluorescence at 460 nm (blue) in HepG2 cell free culture (AID 720685)
Procedure, shortened: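 Compound (23 nL) or DMSO pinned into cell-free MEM with 10% FBS; blue fluorescence read at 405/460 nm excitation/emission, expressed as auto-fluorescence equivalency to triamterene.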

[14] = qHTS assay to test for compound auto fluorescence at 535 nm (green) in HepG2 cell free culture (AID 720686)
[15] = qHTS assay to test for compound auto fluorescence at 460 nm (blue) in HepG2 cells (AID 720687)
Procedure, shortened: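 Cells (2,000/well in MEM with 10% FBS) attached overnight at 37 C, then were exposed to compound or DMSO for 1 hr at 37 C, 5% CO2. Fluorescence read at Ex/Em 405/460 nm, expressed as triamterene-equivalent signal.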

[16] = qHTS assay for small molecule disruptors of the mitochondrial membrane potential (AID 720635); note: potency is the fitted concentration of half-maximal effect
Procedure, shortened: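 HepG2 cells (2,000/well) attached overnight at 37C, then took compound for 1 hr at 37C, 5% CO2. Mito-MPS dye was added for 30 min; fluorescence was read at 490/535 nm (monomers) and 540/590 nm (aggregates).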

[17] = qHTS assay to test for compound auto fluorescence at 590 nm (red) in HepG2 cells (AID 720674)
Procedure, shortened: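 Rose Bengal sodium served as the red fluorophore standard. HepG2 monolayers (overnight attachment, MEM with 10% FBS) were exposed to test compounds for 1 hr at 37 C and read at Ex 540/Em 590 nm.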

[18] = qHTS assay to test for compound auto fluorescence at 590 nm (red) in HEK293 cell free culture (AID 720683)
Procedure, shortened: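 Tox21 10K library compounds were pinned into cell-free DMEM with 10% FBS and fluorescence was read at excitation 540 nm. Activity is expressed as Rose Bengal sodium equivalency.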

[19] = target: Glucocorticoid receptor (Homo sapiens) (UniProt P04150); assay: qHTS assay to identify small molecule agonists of the glucocorticoid receptor (GR) signaling pathway (AID 720691; active = well fitted activation curve with a large enough effect in the signal ratio in the repeat runs, not every such curve was filed as active; the % refers to the signal ratio); details: GR-bla HeLa, beta-lactamase reporter ratio, 18 h; activation: at 62.4 µM (top of the series) unless noted
Procedure, shortened: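 qHTS in GR-bla HeLa cells: 4 h settling at 37 C/5% CO2, 18 h compound incubation at 37 C, 2 h LiveBLAzer B/G FRET substrate at room temperature, fluorescence intensity measured.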

[20] = target: Glucocorticoid receptor (Homo sapiens) (UniProt P04150); assay: qHTS assay to identify small molecule antagonists of the glucocorticoid receptor (GR) signaling pathway (AID 720692; active = well fitted inhibition curve with a large enough effect in the signal ratio in the repeat runs, not every such curve was filed as active; the % refers to the signal ratio)
Procedure, shortened: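 Inhibition of glucocorticoid signalling is measured in HeLa cells with a GRE-controlled beta-lactamase reporter; cells are co-treated with compound and 5 nM dexamethasone (final) for 18 h before FRET substrate readout.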

Chain of Glucocorticoid receptor (Homo sapiens) (P04150 whole entry, looked up): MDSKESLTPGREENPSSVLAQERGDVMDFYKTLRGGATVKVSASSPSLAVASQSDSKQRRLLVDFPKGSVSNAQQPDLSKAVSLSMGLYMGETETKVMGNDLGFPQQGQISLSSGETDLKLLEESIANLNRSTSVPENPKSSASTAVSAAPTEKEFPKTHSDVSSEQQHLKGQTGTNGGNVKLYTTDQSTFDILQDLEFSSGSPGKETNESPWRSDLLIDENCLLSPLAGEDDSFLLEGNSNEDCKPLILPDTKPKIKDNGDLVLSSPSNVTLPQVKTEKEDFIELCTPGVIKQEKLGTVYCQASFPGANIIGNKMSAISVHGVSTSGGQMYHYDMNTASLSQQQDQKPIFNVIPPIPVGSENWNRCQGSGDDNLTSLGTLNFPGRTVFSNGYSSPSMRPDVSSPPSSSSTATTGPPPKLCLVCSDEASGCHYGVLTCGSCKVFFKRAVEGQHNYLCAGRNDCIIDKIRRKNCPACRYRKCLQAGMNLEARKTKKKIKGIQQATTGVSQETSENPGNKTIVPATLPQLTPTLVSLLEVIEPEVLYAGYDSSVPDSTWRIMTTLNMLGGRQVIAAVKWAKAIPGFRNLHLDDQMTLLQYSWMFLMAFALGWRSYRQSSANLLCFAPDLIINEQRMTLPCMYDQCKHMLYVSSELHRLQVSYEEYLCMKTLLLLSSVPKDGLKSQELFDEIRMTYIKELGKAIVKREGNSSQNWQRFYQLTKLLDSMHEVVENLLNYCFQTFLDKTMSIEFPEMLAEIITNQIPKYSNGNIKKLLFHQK

SMILES | Potency [1] | Potency [2] | Potency [3] | Potency [4] | Potency [5] | Potency [6] | outcome [7] | Potency [8] | outcome [9] | outcome [10] | outcome [11] | Potency [12] | outcome [13] | Potency [14] | outcome [15] | Potency [16] | Potency [17] | Potency [18] | Potency [19] | Potency [20]
Nc1cccc(S(=O)(=O)c2cccc(N)c2)c1 | inactive | inactive | inactive | inactive | inactive | inactive | inactive | inactive | inactive | inactive | inactive | inactive | inactive | inactive | inactive |  |  |  |  | 
c1ccc(-c2ccccn2)nc1 | inactive |  | inactive | inactive | inactive | inactive | inactive | inactive | inactive | inactive | inactive | inactive | inactive | inactive | inactive | inactive | inactive | inactive |  | 
CCCCC/C=C\C/C=C\CCCCCCCC(=O)NC(C)c1ccccc1 (stereo not drawn) | inactive |  | inactive | inactive | inactive | inactive | inactive | inactive | inactive | inactive |  | inactive | inactive | inactive | inactive |  | inactive |  | inactive | 
Cc1ncc(CO)c(C=O)c1O | inactive |  | inactive | inactive | inactive | inactive | inactive | inactive |  | inactive | inactive | inactive | inactive | inactive |  |  | inactive | inactive |  | 
CCCCC(CC)COC(=O)CCCCCCCCC(=O)OCC(CC)CCCC (stereo not drawn) | inactive | inactive |  | inactive | inactive | inactive | inactive | inactive | inactive | inactive | inactive | inactive | inactive | inactive | inactive |  | inactive | inactive |  | inactive
O=C1c2ccccc2S(=O)(=O)N1CCCCN1CCN(c2ncccn2)CC1 | inactive |  | inactive | inactive | inactive | inactive | inactive | inactive | inactive | inactive | inactive | inactive | inactive | inactive | inactive | inactive | inactive | inactive | inactive | inactive
COc1ccc(C(=O)c2ccc(OC)cc2O)c(O)c1 | 19.5 µM (active) | inactive | inactive | inactive |  | inactive | inactive | inactive | inactive | inactive |  | inactive | inactive | inactive | inactive | 6.16 µM (active) | inactive | inactive |  | 
